Structures are written as SMILES.
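Also: kd values determined as follow-up on hits from a single-replicate KINOMEscan panel screen.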

What is called Kd is the free concentration of one partner at which half of the binding sites on the other are occupied at equilibrium, for simple one-to-one binding. A higher Kd goes with lower affinity. As for `COc1cc2nccc(Nc3ccc(OCc4ccc(NC(C)=O)cc4)cc3)c2cc1OC.Cl` [GW440135], in the experiment with FLT4, the Kd came to 480 nM.

With `Cc1cccc(-c2cc(-c3c[nH]nc3-c3ccccn3)ccn2)c1` [GW679395], the Kd in the experiment on GAK was found to be 130 nM.

The compound `OCCCNc1nccc(-c2c(-c3cccc(C(F)(F)F)c3)nn3cc(C(F)(F)F)ccc23)n1` [GW630813] yielded a Kd in the experiment with GRK1 of more than 10000 nM. `CN1C(=O)C(Nc2cc(Cl)c(O)c(Cl)c2)=C(c2ccc(Cl)cc2)C1=O` [SB-404321] came in with a dissociation constant Kd in the experiment on GRK4 of more than 10000 nM. `CCn1c(-c2ccoc2)nc2cnccc21` [SB-733887] had a Kd in the experiment with GRK7 of more than 10000 nM. Compound `Nc1n[nH]c2nnc(-c3ccccc3)c(-c3ccccc3)c12` [GW554060] returned a Kd in the experiment on HIPK2 of 410 nM. Turning to `Cn1c(=O)c(F)c(Nc2ccc(I)cc2F)c2c(=O)n(OC[C@H](O)CO)cnc21`, in the experiment on HIPK4, the Kd was more than 10000 nM.

In turn, `COc1cc2ncn(-c3cc(OCc4ccncc4)c(C(N)=O)s3)c2cc1OC` [GSK336313] yielded a Kd in the experiment with INSRR of more than 10000 nM.

(Values after article PMC5540273 (PLoS ONE, 2017).)
